These results are taken from PubChem BioAssay AID493191 (Broad Institute, 2011).

Screen size: about 1,300 compounds; about 330 (25%) were called active. How the calls were made is not given here. These entries were drawn from the full list. Measured potencies and affinities stand elsewhere.

The assay can be described thus: growth inhibition of MALME3 cells – cell-based, CellTiter-Glo, cherry-picked, orthogonal assay for MITF inhibitor project, dose response (AID 493191). The following applies: MALME3 melanoma viability, CellTiter-Glo luminescence, 24 h; series mostly up to 35 µM. Background: In ATP-based viability assays light output follows the ATP content of the culture.
As to `CCOCCCNC(=O)/C(C#N)=C/c1ccc(Cl)c([N+](=O)[O-])c1`, the compound was called inactive. The value for `COCCNC(=O)/C(C#N)=C/c1cccc(/C=C(\C#N)C(=O)NCCOC)c1` was “inactive”; that for `CCCOc1ccc(C(=O)Nc2ccc3c(c2)OCCO3)cc1` was “inactive”; that for `CC1CCCC(NC(=O)NC(=O)CCl)C1C` (centres undefined) was “inactive”. Consider `CCCc1ccc(-c2ccc(/C=C/C(=O)O)cc2)nc1`, for which the compound was called inactive. For `COc1cc(OC)cc(C(=O)N[C@H](C(=O)Nc2nc3ccccc3[nH]2)C(C)C)c1`, the compound was classed as inactive.

As to `CCCCNc1nc(=S)n(-c2ccccc2)c(C)c1C(C)=O`, the compound was called inactive. The value for `Cc1cc(Br)ccc1OCc1nc(-c2cccnc2)no1` was “inactive”; that for `CC(=O)COc1ccc2cc(-c3ccccc3)c(=O)oc2c1` was “inactive”; that for `CCOC(=O)c1cc(-c2ccc(OC)cc2)n[nH]1` was “inactive”. For the compound `COc1ccc(Cn2c(-c3ccc(C)cc3)c[n+]3ccccc23)cc1`, the call was inactive. Take `CC(=O)N(c1nnc(-c2cccc(C)c2)s1)C1CCCC1`: the compound was classed as inactive.

In the case of `O=C(Nc1ccc2nc(-c3ccccc3)[nH]c2c1)c1ccco1`, the outcome was inactive.

Turning to `Cc1cccc(NC(=O)Cc2ccc(Br)cc2)n1`, the compound was called inactive. In the case of `C/C(=N\NC(=O)Cc1ccc(Cl)cc1)c1ccccn1` it was “inactive”; in that of `CC(=NNc1nc2ccccc2o1)c1cc2ccccc2cn1`, “inactive”. Take `NCCCNc1nc(N)c([N+](=O)[O-])c(NC2CCCCC2)n1`: the call was inactive. As to `CC(=O)c1ccc(N/C=C/C(=O)c2ccc(Br)cc2)cc1`, the result was inactive. The value for `COc1ccc(NC(=O)c2scc(S(=O)(=O)C(C)C)c2N)cc1` was “inactive”; that for `C/C(=N\NC(=O)C(c1ccccc1)c1ccccc1)c1ccccn1` was “inactive”; that for `CCOC(=O)C1(Cc2ccccc2)CCCN(CCCn2cccn2)C1` (centres undefined) was “inactive”.

Regarding `Cc1csc(N/N=C/c2ccc([N+](=O)[O-])cc2)n1`, the compound was classed as inactive. In the case of `CN(C)S(=O)(=O)c1ccc(-c2csc(N/N=C/c3ccco3)n2)cc1` it was “inactive”; in that of `COC(=O)c1ccc(/C=C(\C#N)C(=O)NC(C)c2ccccc2)cc1` (centres undefined), “inactive”.

As for `COc1ccc(/C=C2\SC(=O)N(CCCC(=O)Nc3cc(Cl)ccc3C(=O)O)C2=O)cc1`, the outcome was inactive.

Regarding `c1cc(CSc2nnc(-c3ccc4c(c3)OCO4)o2)ccn1`, the compound was classed as inactive. In the case of `COc1ccc2c(C)nc(Nc3nc(-c4ccccc4)cc(=O)[nH]3)nc2c1` it was “inactive”; in that of `O=C(Nc1cc2c(cc1Cl)OCCO2)c1ccco1`, “inactive”. The value for `Nc1nnnn1/N=C/C(Br)=C/c1ccccc1` was “inactive”; that for `Cc1cc(C)nc(S/C=C/C(=O)c2ccccc2F)n1` was “inactive”; that for `Cn1nc([N+](=O)[O-])nc1S(C)(=O)=O` was “inactive”. In the case of `CN(C)c1ccc(CNc2ccccn2)cc1` it was “inactive”; in that of `COC(=O)c1ccc(/C=N/Nc2nc(C)c(C)s2)cc1`, “inactive”; in that of `O=C(CCNc1ccccc1)c1ccc2c(c1)OCO2`, “inactive”. For the compound `CC1=NOC(=O)/C1=C\c1ccc(-c2cccc(Cl)c2)o1`, the result was inactive. Regarding `CCC1CCCCN1CCCNC(=O)c1cn(CC)c2ccc(S(=O)(=O)N(C)C3CCCCC3)cc2c1=O` (centres undefined), the call was inactive. Turning to `COc1ccc(NC(=O)C2COc3ccccc3O2)cc1` (centres undefined), the compound was classed as inactive. In the case of `Cc1c(C(=O)N(CCO)Cc2ccccc2)oc2c(F)cccc12` it was “inactive”; in that of `COc1cc2ccccc2cc1C(=O)Nc1ccc(N2CCN(C)CC2)cc1`, “inactive”. For the compound `O=C(O)CSCC(=O)Nc1ccc(C2CCCCC2)cc1`, the outcome was inactive. Regarding `CC(C)OC(=O)CSc1nc2cc3c(cc2cc1C#N)OCO3`, the result was inactive. In the case of `Cc1nn(-c2ccccc2Cl)c(Cl)c1/C=N/Nc1cccc(C(=O)O)c1` it was “inactive”; in that of `N#Cc1cc2c(nc1SC1CC(=O)N(c3ccccc3)C1=O)CCC2` (centres undefined), “inactive”; in that of `CCSc1ccccc1C(=O)n1nnc2ccccc21`, “inactive”. As to `COc1ccc(/C=C/c2cc(C(F)(F)F)on2)cc1`, the result was inactive. The value for `Cc1[nH]nc(Nc2ccc(Br)cc2)c1[N+](=O)[O-]` was “inactive”; that for `CCCCNC(=O)Nc1ccc(C2SCCS2)cc1` was “inactive”. In the case of `COc1ccc(COC(=O)c2cc([N+](=O)[O-])ccc2N2CCOCC2)cc1F`, the result was inactive. The value for `Cc1ccccc1-n1ncc2c([N+](=O)[O-])cc([N+](=O)[O-])cc21` was “inactive”. Turning to `CCN1CCc2c(sc(NC(=O)c3ccc(S(=O)(=O)N4CCCC4)cc3)c2C(=O)NC)C1`, the call was inactive.

For the compound `COc1ccc2nc(C)cc(SCC(=O)N/N=C/c3ccc(O)cc3O)c2c1`, the compound was classed as inactive. The value for `COc1ccc(-c2nc(-c3ccncc3)no2)cc1OC` was “inactive”; that for `COc1ccc(/C=N/Nc2ccccn2)cc1OC` was “inactive”. In the case of `COc1ccc(-c2cc(-c3ccccc3O)[nH]n2)cc1OC` it was “inactive”; in that of `O=C(Nc1nc2cc3c(cc2s1)OCO3)C1=COCCO1`, “inactive”; in that of `O=C(CCC(=O)c1ccc[nH]1)c1ccc(Cl)cc1`, “inactive”. In the case of `C=CCn1c(C)cc(C(=O)Cn2ncc(Cl)c(Cl)c2=O)c1C` it was “inactive”. As to `Cc1c(C#N)c(NC(=O)CCl)n(Cc2ccc(F)cc2)c1C`, the outcome was inactive.

Turning to `Nc1nc2n[nH]nc2c(=O)[nH]1`, the compound was classed as inactive. With `CC(C)c1ccc(/C=C2\SC(=S)N(CCC(=O)N3CCCCC3CCO)C2=O)cc1` (centres undefined), the outcome was inactive. Turning to `CSc1nc(N)n2nc(-c3ccccc3)cc2n1`, the compound was classed as inactive. Take `O=C(Nc1ccc2c(c1)OCCO2)c1ccoc1`: the compound was called inactive. In the case of `Cc1ccc(-c2noc(-c3ccno3)n2)cc1` it was “inactive”; in that of `CC(=C/c1ccco1)/C=N/N1CCN(c2ccccc2)CC1`, “inactive”; in that of `COC(=O)C1=C(CN2CCCc3ccccc32)NC(=O)NC1c1ccc(F)cc1` (centres undefined), “inactive”. The value for `COc1ccc2nc(C)cc(NCc3cccc(C(F)(F)F)c3)c2c1` was “inactive”; that for `O=[N+]([O-])c1cccc(/C=N/Nc2ncc(Br)cn2)c1` was “inactive”; that for `O=C(CSCC(=O)Nc1ccccc1)N/N=C/c1c(O)ccc2ccccc12` was “inactive”. For `O=C(CNc1ccc2ccccc2c1)N/N=C/c1ccc([N+](=O)[O-])o1`, the call was inactive. Turning to `Cc1cc2oc(=O)cc(C)c2cc1NC(=O)CCC(=O)O`, the outcome was inactive. Regarding `C=CCSC(=S)NC1CCS(=O)(=O)C1` (centres undefined), the compound was called inactive. The value for `CCOC(=O)COc1ccc2ccccc2c1/C=C/[N+](=O)[O-]` was “inactive”; that for `N/C(CS(=O)(=O)c1ccccn1)=N\OC(=O)c1ccccc1Cl` was “inactive”; that for `O=C(O)/C=C/C(=O)c1ccc2c(c1)CCc1ccccc1-2` was “inactive”.

As to `C=CCN1C(=O)S/C(=C\c2ccc(N3CCOCC3)cc2C)C1=O`, the outcome was inactive. In the case of `CC(=O)Nc1ccc(-c2nc3ccccc3o2)cc1` it was “inactive”; in that of `CC(=O)Nc1cccc(-c2nnc(-c3ccccc3)o2)c1`, “inactive”; in that of `COc1cccc(/C=N/NC(=O)CN2CC(c3ccccc3)CC2=O)c1OC` (centres undefined), “inactive”. `c1ccc(Cc2cc(-c3ccccc3)on2)cc1`: the call was inactive. In the case of `COc1ccc(NC(=O)NC(=O)c2ccccc2)cc1` it was “inactive”. In the case of `Cc1ccc(C(=O)Nc2cnc3ccccc3c2)cc1` it was “inactive”. In the case of `Cc1ccc(NC(=O)c2ccccc2)cc1` it was “inactive”; in that of `O=C(Nc1ccc(Cl)cc1)Nc1cccc(C(=O)O)c1`, “inactive”. `CCN(CC)CCNC(=O)c1ccc(NC(=O)c2cccc(S(=O)(=O)N3c4ccccc4CC3C)c2)cc1` (centres undefined): the result was inactive. As for `Cc1ccc(NC(=O)c2cc(-c3cccs3)on2)cc1`, the compound was classed as inactive. In the case of `O=[N+]([O-])/C=C\c1ccc(N2CCCC2)c(F)c1` it was “inactive”. With `CN(C)c1ccc(C2=NOC(CN3C(=O)c4ccccc4S3(=O)=O)C2)cc1` (centres undefined), the compound was classed as inactive. The value for `O=C(NCCNc1ccccc1[N+](=O)[O-])c1cc(F)c(F)cc1Cl` was “inactive”; that for `O=C(NC1CC1)C1CCN(S(=O)(=O)c2ccc(Cl)c([N+](=O)[O-])c2)CC1` was “inactive”; that for `CCC(=O)Nc1cc(C(=O)OCC(=O)c2ccccc2Cl)ccc1C` was “inactive”. The value for `CN(CCC#N)C(=O)COC(=O)c1ccccc1C(=O)c1ccc(Cl)c([N+](=O)[O-])c1` was “inactive”; that for `O=C(COC(=O)c1ccc(F)c([N+](=O)[O-])c1)NC(=O)NCc1ccccc1` was “inactive”; that for `Cn1cccc1C(=O)NC(=O)COC(=O)c1ccc(S(C)(=O)=O)c([N+](=O)[O-])c1` was “inactive”. Regarding `N/C(=N\OC(=O)Cc1cccs1)c1ccccc1`, the call was inactive. In the case of `Cc1ccn2c(Nc3ccccc3)c(-c3ccccn3)nc2c1` it was “inactive”. Take `O=C(NC1CCCCC1)C(c1cccnc1)N(C(=O)CCl)c1cccc(Cl)c1` (centres undefined): the call was inactive.

For the compound `CC1Cc2cc(-c3csc(N)n3)ccc2O1` (centres undefined), the compound was classed as inactive.

Consider `CCOc1ccc(C(=O)Nc2cccc(C(=O)O)c2C)cc1Cl`, for which the result was inactive. For the compound `O=C(O)c1ccc(C(=O)Nc2ccc(F)cc2)cc1`, the compound was called inactive.

On to `O=C(Cc1ccccc1)Nc1ccc(NC(=O)c2ccco2)nc1`, for which the result was inactive. Take `COc1ccc(NC(=O)c2cc(-c3ccccc3Cl)on2)cc1`: the compound was called inactive. The value for `CCOC(=O)c1ccc(NC(=O)c2ccc(C)c(S(=O)(=O)N3CCOCC3)c2)cc1` was “inactive”; that for `COc1ccccc1NS(=O)(=O)c1cc(NC(=O)c2ccc(Cl)nc2)ccc1Cl` was “inactive”.

Take `CCOC(=O)c1ccc(NC(=O)c2ccnn2C)cc1`: the result was inactive.

Take `CCOc1ccc(NC(=O)c2ccccn2)cc1`: the call was inactive. The value for `O=C1c2ccccc2S(=O)(=O)N1Cc1nc2ccccc2s1` was “inactive”.

In the case of `Cc1ccc2nc(-c3ccncc3)[nH]c2c1`, the compound was called inactive. In the case of `Fc1ccc(-c2nnc(-c3ccc(F)cc3)o2)cc1` it was “inactive”; in that of `COCCCn1[nH]c2c3c(ccc2c1=O)C(=O)c1ccccc1C3=O`, “inactive”. The value for `O=C(Nc1nc2ccsc2c(=O)s1)C1CCC1` was “inactive”. Turning to `CN(c1ccc(O)cc1)c1nc(O)c(C2=c3ccccc3=NC2=O)s1`, the outcome was inactive. For `Cn1cc(C(=O)N/N=C/c2c(O)ccc3ccccc23)ccc1=O`, the call was inactive. The value for `Cc1cccc(-c2nc(C#N)c(NCc3ccco3)o2)c1` was “inactive”; that for `O=C(NC1CCCCCC1)c1cc2ccccc2oc1=O` was “inactive”; that for `O=C(Nc1ccccc1)C1Cc2ccccc2CN1C(=O)c1ccco1` (centres undefined) was “inactive”. Turning to `C=CCNc1nc(-c2ccccn2)nnc1-c1ccccc1`, the result was inactive. In the case of `COc1ccc(NC(=O)Nc2ccc(F)c(F)c2)c(OC)c1` it was “inactive”. Turning to `CCOC(=O)c1ccc2c(c1)n(CC)c(/C=C/N(C)c1ccccc1)[n+]2CC`, the call was inactive. Turning to `CCn1c(/C=C/N(C)c2ccccc2)[n+](CC)c2ccc(Cl)cc21`, the compound was classed as inactive.
